Experiment [1] is described as follows: qHTS assay to test for compound auto fluorescence at 535 nm (green) in HEK293 cells (AID 720680). The note with it: green autofluorescence 485/535 nm; series mostly up to 46 µM. On the technique in general: Quantitative high-throughput screening tests each substance at several concentrations.
Experiment [2] is described as follows: qHTS assay to test for compound auto fluorescence at 535 nm (green) in HEK293 cell free culture (AID 720682). The note with it: cell-free medium, green autofluorescence 485/535 nm, stronger effect = higher value; series mostly up to 46 µM. The gist of the method: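 No cells present: wells hold DMEM supplemented with 10% FBS, into which compound or vehicle is pinned. Green emission is then recorded (485 nm excitation, 535 nm emission) and scaled to fluorescein.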

The nature of experiment [3]: qHTS assay to test for compound auto fluorescence at 590 nm (red) in HEK293 cell free culture (AID 720683). The note with it: cell-free medium autofluorescence, Ex540/Em590 red; series mostly up to 46 µM. The gist of the method:
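Red-channel autofluorescence of compounds in culture medium (DMEM, 10% FBS), no cells, measured at 540/590 nm. Rose Bengal sodium is the reference fluorophore for equivalence.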

Experiment [4] can be described thus: qHTS assay to test for compound auto fluorescence at 590 nm (red) in HepG2 cell free culture (AID 720684). The note with it: cell-free medium autofluorescence, red 540/590 nm; series mostly up to 46 µM. The essentials:
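Cell-free; medium MEM + 10% FBS; compound or DMSO added by pintool; read Ex 540/Em 590 nm; Rose Bengal sodium as red reference fluorophore.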

Experiment [5] is described as follows: qHTS assay to test for compound auto fluorescence at 460 nm (blue) in HepG2 cell free culture (AID 720685). The note with it: Cell-free culture medium, blue autofluorescence 405/460 nm; series mostly up to 46 µM. The essentials: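 Cell-free plates of MEM plus 10% FBS received 23 nL compound or DMSO vehicle; blue-channel (405/460 nm) intensity scored against triamterene as reference fluorophore.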

A short description of experiment [6]: qHTS assay to test for compound auto fluorescence at 535 nm (green) in HepG2 cell free culture (AID 720686). The note with it: Cell-free medium, green autofluorescence 485/535 nm; series mostly up to 46 µM.
Experiment [7] concerns the target Glucocorticoid receptor (Homo sapiens) (UniProt P04150). The experiment can be described thus: qHTS assay to identify small molecule agonists of the glucocorticoid receptor (GR) signaling pathway (AID 720691; active = well fitted activation curve with a large enough effect in the signal ratio in the repeat runs, not every such curve was filed as active; the % refers to the signal ratio). The note with it: GR-bla HeLa, beta-lactamase reporter ratio, 18 h; activation: at 62.4 µM (top of the series). The gist of the method:
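Cells: GR-bla HeLa, endogenous GR with stably integrated GRE-beta-lactamase reporter. Treatment 18 h, 37 C, compounds delivered in DMSO. Detection via LiveBLAzer B/G FRET substrate, 2 h RT, fluorescence intensity.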

Experiment [8] shares this target. In words: qHTS assay to identify small molecule antagonists of the glucocorticoid receptor (GR) signaling pathway (AID 720692; active = well fitted inhibition curve with a large enough effect in the signal ratio in the repeat runs, not every such curve was filed as active; the % refers to the signal ratio). The note with it: GR-bla HeLa, beta-lactamase FRET ratio, dexamethasone-stimulated, 18 h; series mostly up to 58.5 µM. The gist of the method: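 Quantitative HTS in antagonist format: HeLa cells expressing endogenous GR and a stably integrated GRE-bla reporter, stimulated with 5 nM dexamethasone (final) alongside test compounds for 18 h.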

A short description of experiment [9]: qHTS assay to identify small molecule antagonists of the glucocorticoid receptor (GR) signaling pathway - cell viability counter screen (AID 720693). Also: nearly all actives have a fitted effect of over 55% in size. Also: potency is read from the fitted curve at half-maximal effect. The note with it: GR-bla HeLa viability, CellTiter-Glo luminescence, 18 h, with 5 nM dexamethasone present; series mostly up to 58.5 µM.
A short description of experiment [10]: qHTS assay for identifying genotoxic compounds that show differential cytotoxicity against isogenic chicken DT40 cell lines with known DNA damage response pathways - Rev3 mutant cell line (AID 743014). Also: nearly all actives have a fitted effect of over 55% in size. Also: potency is read from the fitted curve at half-maximal effect. The note with it: chicken DT40 Rev3-/- viability, CellTiter-Glo, 40 h; series mostly up to 68.4 µM.
Experiment [11] in a line: qHTS assay for identifying genotoxic compounds that show differential cytotoxicity against isogenic chicken DT40 cell lines with known DNA damage response pathways - Rad54/Ku70 mutant cell line (AID 743015). Also: nearly all actives have a fitted effect of over 60% in size. Also: potency is read from the fitted curve at half-maximal effect. The note with it: DT40 Rad54/Ku70 mutant viability, CellTiter-Glo, 40 h; series mostly up to 66.8 µM.
Experiment [12] can be described thus: qHTS assay to identify small molecule antagonists of the androgen receptor (AR) signaling pathway - cell viability counter screen (AID 743033; also: nearly all actives have a fitted effect of over 45% in size; also: potency is read from the fitted curve at half-maximal effect). The note with it: AR-bla HEK293 viability, CellTiter-Glo luminescence, 16 h; series mostly up to 58.5 µM.
The nature of experiment [13]: qHTS assay to identify small molecule antagonists of the androgen receptor (AR) signaling pathway using the MDA cell line - cell viability counter screen (AID 743041; also: nearly all actives have a fitted effect of over 45% in size). The note with it: MDA-kb2 viability, CellTiter-Fluor, 16 h, cells co-treated with R1881 androgen agonist; series mostly up to 70.3 µM. The gist of the method:
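Viability read by CellTiter-Fluor fluorescence in the same wells as the antagonist screen, added after 15.5 h of a 16 h, 37C exposure. Human breast carcinoma MDA-kb2 AR-luc cells, compounds co-dosed with agonist R1881.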

Experiment [14] is described as follows: qHTS assay to test for compound auto fluorescence at 460 nm (blue) in HepG2 cells (AID 720687). The note with it: autofluorescence 405/460 nm, 1 h; series mostly up to 46 µM. The gist of the method: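 Blue-channel autofluorescence (Ex/Em 405/460 nm, triamterene-equivalent) was measured after 1 hr compound exposure at 37 C, 5% CO2. Cells were HepG2, plated overnight at 37 C in MEM plus 10% FBS.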

Experiment [15] in a line: qHTS assay for identifying genotoxic compounds that show differential cytotoxicity against isogenic chicken DT40 cell lines with known DNA damage response pathways - wild type cell line (AID 743012). Also: nearly all actives have a fitted effect of over 60% in size. Also: potency is read from the fitted curve at half-maximal effect. The note with it: DT40 wild type chicken cells viability, CellTiter-Glo, 40 h; series mostly up to 68.4 µM. The essentials:
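Luminescent ATP viability signal (CellTiter-Glo, 30 min RT) recorded after wild type DT40 cells were incubated with compounds for 40 h at 37 C/5% CO2.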

Experiment [16] has as its target Androgen receptor (Homo sapiens) (UniProt P10275). In words: qHTS assay to identify small molecule agonists of the androgen receptor (AR) signaling pathway (AID 743036; active = well fitted activation curve with a large enough effect in the signal ratio in the repeat runs, with a control signal flat, not every such curve was filed as active; the % refers to the signal ratio). The note with it: HEK293 AR-UAS-bla GripTite, beta-lactamase FRET ratio, 16 h; series mostly up to 62.4 µM. The essentials:
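Quantitative HTS of the Tox21 10K library in HEK293 cells bearing a stably integrated UAS-controlled beta-lactamase reporter. Compound exposure lasted 16 h at 37C. Reporter activity was detected by FRET substrate fluorescence after 2 h at room temperature.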

Experiment [17] shares this target. In words: qHTS assay to identify small molecule agonists of the androgen receptor (AR) signaling pathway using the MDA cell line (AID 743040; also: nearly all actives have a fitted effect of over 20% in size). The note with it: MDA-kb2 AR-luc cells, MMTV luciferase, 16 h; series mostly up to 70.3 µM. The essentials: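 Luciferase agonist assay: 16 h compound exposure at 37C without CO2 in MDA-kb2 AR-luc cells, whose MMTV promoter responds to both AR and GR. Luminescence measured after 30 min room-temperature incubation with ONE-Glo.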

Experiment [18] in a line: qHTS assay to test for compound auto fluorescence at 460 nm (blue) in HEK293 cell free culture (AID 720681). The note with it: cell-free medium, autofluorescence 405/460 nm (blue); series mostly up to 46 µM. The gist of the method:
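Blue fluorescence (Ex 405/Em 460 nm, triamterene-equivalent) was read immediately after pin transfer of compound or DMSO into medium (DMEM, 10% FBS) without cells.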

In experiment [19] the target is Androgen receptor (Homo sapiens) (UniProt P10275). In words: qHTS assay to identify small molecule antagonists of the androgen receptor (AR) signaling pathway (AID 743035; active = well fitted inhibition curve with a large enough effect in the signal ratio in the repeat runs, not every such curve was filed as active; the % refers to the signal ratio). The note with it: HEK293 AR-UAS-bla, R1881-stimulated, beta-lactamase FRET, 16 h; series mostly up to 58.5 µM. The essentials:
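Quantitative HTS of the Tox21 10K library used HEK293 AR-UAS-bla cells stimulated with R1881 alongside compound for 16 h at 37C, followed by beta-lactamase FRET detection (LiveBLAzer B/G, 2 h, RT).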

Experiment [20] shares this target. The experiment can be described thus: qHTS assay to identify small molecule antagonists of the androgen receptor (AR) signaling pathway using the MDA cell line (AID 743042; also: nearly all actives have a fitted effect of over 55% in size). The note with it: MDA-kb2 AR-luc, MMTV luciferase, R1881 antagonist, 16 h; series mostly up to 70.3 µM. The gist of the method:
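Antagonist mode: compounds plus R1881 agonist added to MDA-kb2 AR-luc cells, incubated 16 h at 37C. Luciferase reporter luminescence quantified, with multiplexed CellTiter-Fluor readout for cell viability.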

Where “and” joins values, the source holds several entries; their conditions need not be identical. Equal values may be shown once. Inconclusive results are not listed. The source holds several records for some structures; these can differ, active in one and inactive in another. Calls of active or inactive are those of the source. Unless noted, calls follow the shape of the dose curve; as a rule, active = well fitted curve in the direction sought with a large enough effect in the repeat runs; inconclusive = weak or mixed curves; inactive = no such curve, though single readings can be large; an effect the other way counts as inactive or inconclusive.

Sequence of Glucocorticoid receptor (Homo sapiens) (P04150 whole entry, looked up): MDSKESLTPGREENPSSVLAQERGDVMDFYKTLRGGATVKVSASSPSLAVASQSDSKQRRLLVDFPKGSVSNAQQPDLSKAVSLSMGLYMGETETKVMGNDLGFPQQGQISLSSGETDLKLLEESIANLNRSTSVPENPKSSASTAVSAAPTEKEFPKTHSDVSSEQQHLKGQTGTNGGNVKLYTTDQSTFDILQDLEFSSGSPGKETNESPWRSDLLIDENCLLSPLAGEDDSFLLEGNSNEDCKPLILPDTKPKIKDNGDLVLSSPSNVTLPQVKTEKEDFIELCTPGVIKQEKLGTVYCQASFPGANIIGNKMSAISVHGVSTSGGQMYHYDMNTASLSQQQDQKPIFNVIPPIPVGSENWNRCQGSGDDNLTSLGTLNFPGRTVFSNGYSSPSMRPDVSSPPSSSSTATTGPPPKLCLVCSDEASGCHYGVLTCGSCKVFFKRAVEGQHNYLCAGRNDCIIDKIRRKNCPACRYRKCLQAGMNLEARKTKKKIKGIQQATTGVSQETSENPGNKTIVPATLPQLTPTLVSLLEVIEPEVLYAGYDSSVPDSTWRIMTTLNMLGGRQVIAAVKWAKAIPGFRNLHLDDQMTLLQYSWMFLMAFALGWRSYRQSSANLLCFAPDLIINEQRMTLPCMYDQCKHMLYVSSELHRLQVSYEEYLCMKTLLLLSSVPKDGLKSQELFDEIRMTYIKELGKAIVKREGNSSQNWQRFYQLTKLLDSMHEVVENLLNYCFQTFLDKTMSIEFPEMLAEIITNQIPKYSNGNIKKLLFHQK
Sequence of Androgen receptor (Homo sapiens) (P10275 whole entry, looked up): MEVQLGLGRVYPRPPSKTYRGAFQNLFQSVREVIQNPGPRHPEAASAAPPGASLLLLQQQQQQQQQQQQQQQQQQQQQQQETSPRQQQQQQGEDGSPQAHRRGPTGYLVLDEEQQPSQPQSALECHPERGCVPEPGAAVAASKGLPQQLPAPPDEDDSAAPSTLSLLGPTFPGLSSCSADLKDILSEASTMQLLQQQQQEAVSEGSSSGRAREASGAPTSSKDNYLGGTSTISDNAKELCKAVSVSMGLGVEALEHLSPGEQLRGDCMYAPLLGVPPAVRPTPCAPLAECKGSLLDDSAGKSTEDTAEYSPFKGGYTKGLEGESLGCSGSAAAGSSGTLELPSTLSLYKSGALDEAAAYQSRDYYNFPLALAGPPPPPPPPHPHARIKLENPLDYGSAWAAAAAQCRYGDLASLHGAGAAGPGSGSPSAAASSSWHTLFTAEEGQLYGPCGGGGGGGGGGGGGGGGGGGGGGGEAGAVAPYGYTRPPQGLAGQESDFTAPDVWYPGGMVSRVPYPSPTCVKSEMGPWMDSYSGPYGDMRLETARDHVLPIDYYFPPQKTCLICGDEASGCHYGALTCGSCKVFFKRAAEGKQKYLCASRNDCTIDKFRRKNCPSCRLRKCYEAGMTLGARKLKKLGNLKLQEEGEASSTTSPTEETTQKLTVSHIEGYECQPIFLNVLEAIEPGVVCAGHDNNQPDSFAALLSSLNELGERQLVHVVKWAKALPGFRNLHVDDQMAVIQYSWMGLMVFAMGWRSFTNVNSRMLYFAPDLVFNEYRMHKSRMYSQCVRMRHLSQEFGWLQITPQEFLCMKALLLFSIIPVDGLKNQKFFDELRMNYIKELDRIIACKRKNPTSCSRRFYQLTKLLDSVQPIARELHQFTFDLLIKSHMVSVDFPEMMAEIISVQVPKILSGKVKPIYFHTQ

As to `O=C1c2ccccc2CN2C(=O)c3ccccc3CN12`, the call in experiment [1], in experiment [2], in [3] and in experiment [4] was inactive. Also, the Potency result in experiment [5], in experiment [6], in experiment [7], in experiment [8], in [9] and in [10] was “inactive” each time. Further, the Potency result in experiment [11], in experiment [12] and in experiment [13] was “inactive” throughout.

For `CC1(C)S[C@@H]2[C@H](NC(=O)[C@H](N)c3ccc(O)cc3)C(=O)N2[C@H]1C(=O)O`, the compound was called inactive in [1], in experiment [2], in experiment [3] and in experiment [4]. The Potency entry in [6], in experiment [14], in experiment [9], in experiment [15], in experiment [10] and in experiment [11] was “inactive” in each case. The Potency result in experiment [12], in [16], in experiment [17] and in experiment [13] was “inactive” throughout.

Regarding `CCCC(CCC)C(=O)OC1C[C@H]2CC[C@@H](C1)[N+]2(C)C` (some centres undefined), the compound was called inactive in experiment [1], in experiment [2], in [3] and in experiment [4]. In addition, the Potency result in experiment [5], in [6], in experiment [14], in [9], in [11] and in experiment [12] was “inactive” throughout. The Potency result in experiment [13] is “inactive”. The Potency result in experiment [10] is “inactive and 13.3 µM (active)”.

`C=CC[N+]1([C@H]2C[C@H]3[C@@H]4CC[C@H]5C[C@H](O)[C@@H](N6CCOCC6)C[C@]5(C)[C@H]4CC[C@]3(C)[C@H]2OC(C)=O)CCCC1`: the outcome in experiment [1], in experiment [2] and in experiment [3] was inactive. Besides, the Potency result in [6], in experiment [14], in experiment [7], in experiment [9], in [10] and in [11] was “inactive” in each case. In addition, the Potency entry in [12] and in experiment [13] was “inactive” each time.

For `COc1ccc2ccccc2c1`, the Potency entry in experiment [18], in [5], in [6] and in experiment [14] was “inactive” in each case. Also, the compound was called inactive in [2], in experiment [3] and in experiment [4].

Turning to `C[N+]1(CCCCC[N+]2(C)CCCC2)CCCC1`, the result in experiment [1], in [2] and in experiment [4] was inactive. Besides, the Potency entry in experiment [5], in [6], in experiment [14], in experiment [7], in [8] and in [9] was “inactive” in each case. Also, the Potency entry in experiment [15], in experiment [10], in experiment [12], in [19], in experiment [16] and in experiment [17] was “inactive” each time. The Potency result in [13] and in experiment [20] was “inactive” in each case.

With `COc1cc2c(cc1O)CCN[C@]21CS[C@@H]2c3c(OC(C)=O)c(C)c4c(c3[C@H](COC1=O)N1[C@@H]2[C@H]2c3c(cc(C)c(OC)c3O)C[C@@H]([C@@H]1O)N2C)OCO4`, the outcome in [1] and in [2] was inactive. For the same compound, the Potency result in [5], in experiment [6], in experiment [14] and in experiment [13] was “inactive” throughout. Moreover, the Potency in [9] was 60.1 nM (active) and 17.4 nM (active); in experiment [15] it was 0.9 nM (active) and 2.4 nM (active); in experiment [11], 0.0001 µM (active).

On to `CCCCCCCCCC[N+](C)(CCCCCCCCCC)CCC[Si](OC)(OC)OC`, for which the compound was classed as inactive in experiment [1], in [3] and in experiment [4]. Further, the Potency entry in experiment [5], in experiment [6], in [14] and in experiment [9] was “inactive” throughout. Further, the Potency in [15] was 5.45 µM (active); in experiment [10] it was 7.7 µM (active); in experiment [11], 7.7 µM (active); in experiment [12] it was 43.6 µM (active).

These data come from PubChem BioAssay (Tox21).
